Potency and affinity values are given separately. Activity calls are given as the source filed them. Where a call stands in place of a potency, no number is given. No rule for the calls is given here.
Assay: V-ATPase regulators in yeast, concentration series – S. cerevisiae, pHLuorin, cherry pick 2, dose response (AID 602198)

COc1ccc(N2C(=O)/C(=C/c3ccc(C)o3)C(=O)NC2=S)cc1
outcome: inactive

Cc1ccsc1/C=C1\C(=O)NC(=S)N(C)C1=O
outcome: inactive

From PubChem BioAssay AID602198 (NMMLSC, 2012)
